In this experiment the test system is Plasmodium falciparum NF54 stage V gametocytes. In words: viability index relative to DMSO control (fraction); higher = less gametocyte killing. Conditions: 2.5 µM, incubation time: 72 h. A digest of the protocol:
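In 1,536-well plates, 10 µl of serum-free medium holding P. falciparum NF54 stage V gametocytes (0.75% gametocytemia, 1.25% hematocrit) received compound at 2.5 µM for 72 hr at 37°C in low oxygen. After one to two hours with 3 µl of 2.5 µM MitoTracker Red CMXRos containing 0.13% saponin, red particles of 20–70 µm2 were counted in a single field per well. Viability index is reported as the particle count over the plate mean of wells treated with solvent only.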

Where [1] appears, read: library set: Broad Institute DOS.

± gives the uncertainty stated by the source. The full ranking holds about 9,900 compounds; the median of “viability index relative to DMSO control” is about 1, and the lowest 2% start at about 0.85. Shown is part of a subset that was picked to be rich in the lowest values.

For the molecule `C/C=C/c1ccc([C@H]2[C@H](CO)N(S(C)(=O)=O)[C@H]2CNCC2CCC2)cc1`, under setting [1], the viability index turned out to be 0.688 ± 0.08. On the same count and under the same terms, the value for `COc1ccc(NC(=O)N(C)C[C@@H]2Oc3ccc(NC(=O)Nc4cccc5ccccc45)cc3CC(=O)N([C@@H](C)CO)C[C@H]2C)cc1` was 1.03 ± 0.033; that for `C[C@@H]1CN([C@@H](C)CO)C(=O)c2cc(NS(=O)(=O)c3cn(C)cn3)ccc2O[C@H]1CN(C)S(=O)(=O)c1ccc(F)cc1` was 1.06 ± 0.038; that for `C[C@@H]1CN([C@H](C)CO)C(=O)Cc2cc(NC(=O)c3ccncc3)ccc2O[C@H]1CN(C)C(=O)Nc1ccc(F)cc1` was 0.944 ± 0.12. `C[C@H](NC(=O)C[C@@H]1C=C[C@H](NS(=O)(=O)c2cccc(F)c2)[C@H](CO)O1)c1ccccc1` displayed a viability index under setting [1] of 1.08 ± 0.11.

Under setting [1], `COc1ccc(C#Cc2cccc(-c3nc(C(=O)NCc4ccc5c(c4)OCO5)cc4c3[C@@H](CCO)N(S(=O)C(C)(C)C)C4)c2)cc1OC` (stereo partly specified) gave a viability index of 0.9061 ± 0.0023. The molecule `C[C@H]1CN([C@@H](C)CO)C(=O)c2ccccc2-c2ccccc2CO[C@H]1CN(C)C(=O)Nc1cccc(Cl)c1Cl` showed a viability index under setting [1] of 0.9208 ± 0.0078. Under “library set: Broad Institute Blood Stage”, `C[C@H]1CN([C@@H](C)CO)C(=O)c2cc(/C=C/c3ccccc3)cnc2O[C@@H]1CN(C)C(=O)C1CCCCC1` gave a viability index of 0.643 ± 0.072. As to `O=C(Nc1ccc(F)cc1)N1CC(=O)N2[C@H](CO)[C@H](c3ccc(-c4cccc(F)c4)cc3)[C@H]2C1`, the viability index under setting [1] amounted to 1.05 ± 0.019. For the molecule `N#Cc1cccc(-c2ccc3c(c2)[C@H]2[C@H](CCN2S(=O)(=O)c2ccc(F)cc2)[C@H](CO)N3)c1`, under setting [1], the viability index is 1.09 ± 0.017. Regarding `CCS(=O)(=O)N1CC[C@@]2(CC1)CN([C@@H](CO)c1c2c2ccc(OC)cc2n1C)C(=O)c1cccc(F)c1`, the viability index under setting [1] was determined as 1.02 ± 0.079. Under setting [1], `C[C@H]1CN([C@@H](C)CO)C(=O)c2c(c3ccccc3n2C)-c2ccccc2CO[C@H]1CN(C)Cc1cccc(C(F)(F)F)c1` showed a viability index of 0.952 ± 0.02.

With `COc1ccc(C(=O)Nc2ccc3c(c2)C(=O)N(C)[C@@H]2CC[C@@H](CC(=O)NCC4CC4)O[C@H]2CO3)cc1`, the viability index under setting [1] came out at 0.932 ± 0.15. As for `CC(C)C#Cc1ccc([C@H]2[C@@H](CO)N3C(=O)CN(C(=O)Cc4ccccc4)C[C@H]23)cc1`, under setting [1], the viability index is 0.848 ± 0.025.

For `CO[C@H]1CN(C)C(=O)c2ccc(NC(=O)c3cc(C)on3)cc2OC[C@H](C)NC[C@H]1C`, under setting [1], the viability index stood at 0.98 ± 0.029. The molecule `C[C@@H]1CN([C@@H](C)CO)C(=O)c2cc(NC(=O)C3CCCCC3)ccc2O[C@@H](C)CCCCO[C@H]1CN(C)C(=O)CCC(F)(F)F` yielded a viability index under setting [1] of 1.07 ± 0.071.

In the case of `C[C@H](CO)N1C[C@H](C)[C@H](CN(C)Cc2ccc3c(c2)OCO3)Oc2ncc(-c3cccc(C(F)(F)F)c3)cc2C1=O`, under setting [1], the viability index turned out to be 0.976 ± 0.025. Same read-out and setting: the value for `CN1C[C@@H](O)COC[C@H]2O[C@H](CC(=O)NC3CCCC3)CC[C@@H]21` was 1.05 ± 0.064; that for `CN(C)CC(=O)N1C[C@@H]2N[C@H](C1)[C@H]2c1ccc(-c2ccccc2F)cc1` was 0.832 ± 0.011; that for `COc1ccc2c3c([C@@H](CO)NC[C@]33CN(Cc4ccc(cc4)-c4ccccn4)C3)n(C)c2c1` was 0.997 ± 0.019. On to `CC(C)C#Cc1ccc([C@H]2[C@H]3CN(C(=O)Cc4ccccc4)CC(=O)N3[C@H]2CO)cc1`, for which the viability index under setting [1] turned out to be 1.045 ± 0.0096. `O=C(Nc1ccccc1)N1C[C@@H]2N[C@H](C1)[C@H]2c1ccc(-c2ccccc2F)cc1` returned a viability index under setting [1] of 1.1 ± 0.05.

With `COc1ccccc1-c1ccc2c(c1)[C@@H]1[C@@H](CCN1C(=O)C1CCC1)[C@H](CO)N2`, the viability index under setting [1] was 0.655 ± 0.025.

Take `COc1ccc2c3c([nH]c2c1)[C@@H](CO)N(C[C@]31CN(CC2CC2)C1)C(=O)CN(C)C`: the viability index under setting [1] was determined as 0.939 ± 0.018. For the molecule `C[C@H](CO)N1C[C@H](C)[C@@H](CN(C)C(=O)Nc2ccc(C(F)(F)F)cc2)Oc2c(NC(=O)c3ccc(-c4nccs4)cc3)cccc2C1=O`, the viability index under setting [1] turned out to be 0.953 ± 0.018. Still for that read-out and setting: as for `CO[C@H]1CN(C)C(=O)c2cc(NC(=O)Nc3cccc(Cl)c3)ccc2OC[C@H](C)N(C(=O)Nc2c(C)noc2C)C[C@H]1C`, the figure is 0.7814 ± 0.0047; as for `CCc1nc(N2[C@@H](C#N)[C@H](c3ccccc3-c3ccccc3C)[C@@H]2CO)sc1C`, 0.81 ± 0.063.

Regarding `CN(C[C@H]1[C@@H](c2ccc(C3=CCCC3)cc2)[C@@H](CO)N1CCC(F)(F)F)S(C)(=O)=O`, the viability index under setting [1] is 1.02 ± 0.046. Still for that read-out and setting: the value for `C[C@H](CO)N1C[C@H](C)[C@@H](CN(C)S(=O)(=O)c2ccc([N+](=O)[O-])cc2)OCc2ccccc2-c2c(n(C)c3ccccc23)C1=O` was 0.896 ± 0.046; that for `C/C=C/c1ccc([C@H]2[C@@H](CO)N(CC3CCCC3)[C@H]2CNS(C)(=O)=O)cc1` was 1.03 ± 0.099.

Take `OC[C@@H]1[C@H](c2ccc(-c3cccnc3)cc2)[C@H]2CN(Cc3ccccn3)CCCCN12`: the viability index under setting [1] worked out at 0.979 ± 0.024. The same measure, in the same setting: the value for `CN(C)CC(=O)N1C[C@@H]2N[C@H](C1)[C@@H]2c1ccc(-c2ccccc2F)cc1` was 0.745 ± 0.074. On to `CC(C)NC[C@@H]1[C@H](c2ccc(C3=CCCCC3)cc2)[C@H](CO)N1S(C)(=O)=O`, for which the viability index under setting [1] amounted to 0.996 ± 0.022.

Molecule `O=C(Nc1ccccc1F)N1CCCCN2[C@H](CO)[C@@H](c3ccc(/C=C/c4ccccc4)cc3)[C@@H]2C1` returned a viability index under setting [1] of 0.961 ± 0.019.

Under setting [1], `C[C@@H]1CN([C@H](C)CO)C(=O)c2cc(C#Cc3ccccc3)cnc2O[C@H]1CN(C)C(=O)c1ccccc1` gave a viability index of 0.965 ± 0.019.

The values are drawn from the supplement of paper PMC4723716.
